Results on 8 molecules are retold here after PMC5540273 (PLoS ONE, 2017).

Holding throughout (details): concentration: 1 μM, replicates: in singlicate; n = 1
The test system of assay [1] is MAP3K4.
The test system of assay [2] is MAP4K2.
Assay [3] has as its system MAP4K3.
For assay [4], the system named is MAP4K4.
The subject of assay [5] is MAP4K5.
In assay [6] the test system is MAPKAPK2.
In assay [7] the test system is MAPKAPK5.
The test system of assay [8] is MARK1.
For assay [9], the system named is MARK2.
Assay [10] relates to MARK3.
Assay [11] concerns MARK4.
In assay [12] the test system is MAST1.
In assay [13] the test system is T1, MEK1.
T1 construct: gene MAP2K1

The subject of assay [14] is T2, MEK2.
T2 construct: gene MAP2K2

For assay [15], the system named is T3, MEK3.
T3 construct: gene MAP2K3

Assay [16] has as its system T4, MEK4.
T4 construct: gene MAP2K4

Assay [17] deals with T5, MEK5.
T5 construct: gene MAP2K5

For assay [18], the system named is T6, MEK6.
T6 construct: gene MAP2K6

Assay [19] relates to MELK.
For assay [20], the system named is MERTK.
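Note: KINOMEscan kinase panel screen.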

As to `CCS(=O)(=O)c1ccc(OC)c(Nc2ncc(-c3ccc(F)cc3)o2)c1.Cl` [GW591947], the “%Inh” value in assay [1] is recorded as 22%; in [2], 0%; in assay [3], 0%; in [4], 5%; in [5], 0%; in assay [6] it was 1%. For the same molecule, the “%Inh” value in assay [7], in assay [8], in assay [9], in assay [10], in assay [11] and in assay [12] was 0% throughout. For the same molecule, the “%Inh” value in [13] is listed as 0%; in assay [14], 0%; in assay [15], 0%; in [16], 6%; in [17], 18%; in assay [18], 0%. The “%Inh” value in [19] is 0%; in [20], 28%.

As to `Cc1ccc(Oc2ccc(Nc3ncnc4cc[nH]c34)cc2C)cn1`, the “%Inh” value in assay [1] was determined as 6%; in assay [2], 0%; in assay [3], 0%; in assay [4] it was 0%; in assay [5], 0%; in assay [6] it was 0%. Further, the “%Inh” value in assay [7] came to 30%; in assay [8], 20%; in [9], 4%; in assay [10], 3%; in assay [11] it was 19%; in assay [12], 49%. Moreover, the “%Inh” value worked out at 37% in assay [13]; 25% in [14]; 0% in assay [15]; 0% in assay [16]; 99.7% in assay [17]; 9% in assay [18]. Also, the “%Inh” value in [19] and in [20] was 0% throughout.

For the molecule `CN1C(=O)C(Nc2ccccc2)=C(c2ccccc2)C1=O` [SB-300079], the “%Inh” value in assay [1], in assay [2], in assay [3], in assay [4], in assay [5] and in [6] was 0% each time. The “%Inh” value in [7] is on record as 0%; in assay [8], 10%; in assay [9], 0%; in [10], 23%; in assay [11], 12%; in assay [12], 100%. The “%Inh” value amounted to 19% in assay [13]; 34% in assay [14]; 25% in [15]; 18% in assay [16]; 41% in [17]; 0% in assay [18]. In addition, the “%Inh” value in assay [19] and in assay [20] was 0% in each case.

Turning to `CN1C(=O)C(Nc2cc(Cl)c(O)c(Cl)c2)=C(c2ccc(Cl)cc2)C1=O` [SB-404321], the “%Inh” value was 0% in [1]; 0% in assay [2]; 0% in assay [3]; 0% in assay [4]; 0% in assay [5]; 89% in [6]. Besides, the “%Inh” value in assay [7] was found to be 0%; in assay [8] it was 0%; in assay [9] it was 10%; in assay [10] it was 0%; in assay [11], 0%; in assay [12], 41%. The “%Inh” value was 0% in [13]; 0% in assay [14]; 29% in assay [15]; 0% in assay [16]; 25% in [17]; 0% in assay [18]. Further, the “%Inh” value is 0% in assay [19] and 30% in assay [20].

With `CCn1c(-c2nonc2N)nc2ccccc21` [SB-693162/GW549034], the “%Inh” value turned out to be 0% in assay [1]; 4% in [2]; 0% in assay [3]; 0% in assay [4]; 0% in assay [5]; 0% in [6]. In addition, the “%Inh” value is on record as 33% in assay [7]; 0% in assay [8]; 25% in assay [9]; 0% in assay [10]; 0% in assay [11]; 5% in assay [12]. The “%Inh” value worked out at 30% in assay [13]; 25% in [14]; 47% in [15]; 48% in assay [16]; 18% in assay [17]; 0% in [18]. For the same molecule, the “%Inh” value in [19] came to 15%; in assay [20], 0%.

On to `O=C(Nc1n[nH]c2nc(-c3ccccc3)c(Br)cc12)C1CC1` [SB-708998], for which the “%Inh” value in assay [1] is on record as 0%; in assay [2] it was 1%; in assay [3], 0%; in assay [4], 17%; in [5], 13%; in assay [6] it was 0%. For the same molecule, the “%Inh” value in assay [7], in assay [8], in [9], in [10], in [11] and in [12] was 0% throughout. The “%Inh” value was 0% in [13]; 0% in [14]; 0% in assay [15]; 21% in assay [16]; 42% in assay [17]; 0% in assay [18]. Further, the “%Inh” value in assay [19] is 6%; in assay [20], 27%.

In the case of `O=C(Nc1ccc2c(c1)OCO2)NC1CCN(c2ccnc(NCc3ccc(F)cc3)n2)CC1` [GSK1379859], the “%Inh” value in assay [1] was 0%; in [2], 0%; in assay [3], 0%; in assay [4], 3%; in [5], 0%; in assay [6], 13%. Besides, the “%Inh” value is 0% in assay [7]; 8% in [8]; 0% in assay [9]; 0% in [10]; 20% in assay [11]; 0% in assay [12]. The “%Inh” value was determined as 0% in assay [13]; 0% in [14]; 6% in assay [15]; 0% in assay [16]; 8% in assay [17]; 0% in [18]. Besides, the “%Inh” value in [19] is listed as 100%; in [20] it was 26%.

For the molecule `Cc1nnc(-c2ccc3ncn(-c4ccc(S(C)=O)cc4)c3c2)o1` (stereo not shown), the “%Inh” value in assay [1] came out at 16%; in assay [2] it was 100%; in assay [3], 0%; in assay [4] it was 0%; in assay [5] it was 0%; in [6] it was 11%. Further, the “%Inh” value turned out to be 0% in assay [7]; 0% in assay [8]; 0% in assay [9]; 2% in assay [10]; 0% in assay [11]; 0% in assay [12]. The “%Inh” value in assay [13] was 2%; in [14], 22%; in assay [15], 15%; in assay [16], 8%; in assay [17], 0%; in assay [18], 13%. Moreover, the “%Inh” value came to 13% in assay [19] and 1% in assay [20].
